Shown are actives, neighbours in structure and some others; about 3.6% of the full set was active somewhere.
TRHR PAM = qHTS for Small Molecule Agonists and Allosteric Enhancers of Human TRH Receptor: Primary Screen for Enhancers; TRHR cells, fluo-8 calcium fluorescence, EC20 TRH enhancement; enhancement, % at 2 µM; actives 0.66% (n = 360,000); AID 493056, 2011; in the data active = enhancement above about 30%; also: 0% is about no effect
Target sequence (P34981 whole entry, looked up): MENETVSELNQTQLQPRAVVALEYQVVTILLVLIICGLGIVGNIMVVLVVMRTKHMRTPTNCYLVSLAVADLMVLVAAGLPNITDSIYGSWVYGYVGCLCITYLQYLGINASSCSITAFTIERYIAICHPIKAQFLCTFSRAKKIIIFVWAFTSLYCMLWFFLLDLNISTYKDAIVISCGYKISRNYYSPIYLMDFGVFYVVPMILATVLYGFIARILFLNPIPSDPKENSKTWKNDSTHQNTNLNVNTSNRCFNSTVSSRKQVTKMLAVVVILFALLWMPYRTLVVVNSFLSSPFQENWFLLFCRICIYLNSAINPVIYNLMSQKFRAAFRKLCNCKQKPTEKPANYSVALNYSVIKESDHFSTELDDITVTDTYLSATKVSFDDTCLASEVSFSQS
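Enhancer read-out: after compound pinning and an initial kinetic agonist-mode read, an EC20 of TRH (10 nM final) was injected and fluo-8 calcium signal (Ex 480/Em 530) followed at 1 s/cycle for 100 cycles in TRHR-expressing cells.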
D1 PAM = Potentiators of Human D1 Dopamine Receptor: qHTS; D(1A) dopamine receptor (Homo sapiens), P21728; HEK293 TREx D1 cells, calcium flux, dopamine EC20 potentiation; potentiation, % at 10 µM; actives 0.036% (n = 360,000); in the data active = potentiation above about 30%; also: 0% is about no effect
LDHA inh = qHTS assay for inhibitors of human lactate dehydrogenase. L-lactate dehydrogenase A chain (Homo sapiens), P00338. purified LDHA, NADH/diaphorase-resazurin fluorescence; active compounds read low. activity change, % (values are at about 110 or 230 µM). actives 0.15% (n = 480,000); in the data active = activity change below about -30%;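 also: plate controls were DMSO wells for no effect and wells without enzyme for full effect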
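Enzyme activity of human lactate dehydrogenase 5 (2 nM; 0.06 mM NADH, 0.2 mM pyruvate, 5 min, RT) is measured via a resazurin/diaphorase fluorescence readout of residual NADH.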
TRHR ag = qHTS for Small Molecule Agonists and Allosteric Enhancers of Human TRH Receptor: Primary Screen for Agonists; Thyrotropin-releasing hormone receptor (Homo sapiens), P34981; TRHR cells, calcium flux fluo-8, FDSS agonist mode; activation, % at 2 µM; actives 0.18% (n = 360,000); AID 493084, 2011; also: 0% is about no effect
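Steps: seed TRHR cells overnight; add fluo-8 no-wash Ca dye, RT 30 min–1.5 h; record 10 s baseline; pin-transfer compounds; monitor fluorescence 1 cycle/s for the agonist window. Calcium increases flag candidate agonists.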
D1 antag = Antagonist of Human D 1 Dopamine Receptor: qHTS. HEK293 TREx D1 cells, calcium flux, dopamine EC80; active compounds read low. activity change, negative = inhibition, % at 10 µM. actives 3.2% (n = 360,000); in the data active = activity change below about -30%; also: % is scaled to controls: 0 for no effect and ±100 for the full control effect
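Kinetic fluorescence of a calcium dye serves as the read-out. D1-expressing Hek293 Trex cells, induced overnight at 30 C, are exposed to compound for 180 s before an EC80 dopamine addition, then read 180 s further.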
D1 ag = Allosteric Agonists of the Human D1 Dopamine Receptor: qHTS. activation, % at 2 µM. actives 1% (n = 360,000). D(1A) dopamine receptor (Homo sapiens), P21728. HEK293 T-REx D1 cells, calcium flux, agonist mode; also: 0% is about no effect
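Agonism was scored from calcium flux recorded over 180 s (1 read/s) after pintool compound addition, following a 10-cycle baseline. Cells were inducible force-coupled HEK293 TREx D1, plated overnight at 30 C and loaded with no-wash calcium dye.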
* marks the source's active call; other numbers are inactive results; . = no result given; ! = not active in a repeat. Rule as the data show it, unless noted: active = activation above about 30%; inactive = the rest.

SMILES	TRHR PAM	D1 PAM	LDHA inh	TRHR ag	D1 antag	D1 ag
O=C(Cc1ccsc1)OCC(=O)c1ccc2c(c1)OCCO2	.	.	1	.	.	.
CC1CCCCC12NC(=O)N(CC(=O)N1CCN(S(=O)(=O)Cc3ccccc3)CC1)C2=O (stereo not drawn)	9	-5	-1	1	-35*	1
Cc1[nH]c2ccc(F)cc2c(=O)c1SC(F)(F)C(F)F	-8	-1	-4	0	-42*	20
COc1cccc(C(N)=O)c1OCc1ccc(C)cc1	.	.	-2	.	.	.
COCCNC(=O)C(OC(=O)c1cccs1)c1ccccc1 (stereo not drawn)	-9	3	-5	-1	-36*	9
CCC12CN(CC#N)CC(CC)(CN(CC#N)C1)C2=O	.	.	7	.	.	.
O=C(O)CSC1CC(=O)N(c2ccc(Br)cc2)C1=O (stereo not drawn)	40*	-5	-1	0	-4	9
O=C(NCC1OCCc2ccccc21)c1cccc(Br)c1 (stereo not drawn)	.	.	-42*	.	.	.
O=C(/C=C/c1ccccc1)NCCSCc1ccccc1Cl	-8	-4	-1	1	-32*	14
CCc1ccc2[nH]c(C)c(CN(CC)CC)c(=O)c2c1	.	.	-5	.	.	.
O=C(CNc1nnc(-c2ccc([S+](=O)([O-])N3CCCC3)cc2)n1-c1ccccc1)Nc1ccc(C(=O)O)cc1	.	.	-7	.	.	.
COc1ccc(OCC(O)CN2CCN(c3ccc(OC)cc3)CC2)cc1 (stereo not drawn)	12	9	3	0	-15	0
COc1cccc(CNC(=O)c2ccc(NC(=O)N3CCCCc4ccccc43)cc2)c1OC	-3	-8	-7	0	-59*	4
COc1ccc(C2C=C(c3ccccc3)Nc3nc(CCCO)nn32)cc1 (stereo not drawn)	12	-2	-2	4	-10	2
Clc1ccc(OCCCCCN2CCCC2)c(Br)c1	1	-6	-18	0	-10	73*
Cc1sc2cc3c(c(C(=O)c4ccccc4)[n+]2c1C)-c1cccc2cccc-3c12	-10	5	-2	1	6	0
CC1(C)CC(NC(=O)c2sc3cc(Cl)ccc3c2Cl)CC(C)(C)N1	9	-10	-10	1	-37*	8
CCN(CC)CCNC(=O)c1ccc2ccccc2n1	.	.	5	.	.	.
Cc1ccc(CSc2nc3c(cc2C#N)CCC3)cc1	2	-1	-1	0	-35*	1
COC(=O)CNC(=O)c1nn(-c2cccc(OC)c2)c(=O)c2ccccc12	1	-2	-2	0	-40*	2
COc1ccc(C(C)=O)cc1CN1CCc2ccccc2C1	.	.	13	.	.	.
COc1cccc(C(C2C(=O)CC(C)(C)CC2=O)C2C(=O)CC(C)(C)CC2=O)c1	-3	4	-2	-1	-1	2
CCN1/C(=C/c2ccc3cc(C)ccc3[n+]2CC)Sc2ccccc21	25	-8	-15	50*	-9	15
CCOc1ccccc1OC(=O)c1ccc(F)cc1Cl	.	.	4	.	.	.
CCCCN1C(=O)C2Cc3c([nH]c4ccccc34)CN2C1=S (stereo not drawn)	-4	1	1	6	-33*	16
SMILES	TRHR PAM	D1 PAM	LDHA inh	TRHR ag	D1 antag	D1 ag
COc1ccc(CN(C)CC2CCCN(CCc3ccccc3C)C2)cc1O (stereo not drawn)	1	-7	0	1	-27	1
CCn1c(CCc2ccccc2)nnc1SCC(N)=O	-2	-1	-6	0	6	3
CCOc1ccc(NC(=O)C(C)Sc2nnnn2C)cc1 (stereo not drawn)	0	-8	-8	0	-32*	0
CN1CCN(CCC(=O)Nc2ccccc2)CC1	3	3	-5	-1	-36*	3
C=C(C)Cn1c(-n2nc(C)c(C)c2C)nc2c1c(=O)n(C)c(=O)n2C	.	.	-8	.	.	.
N#Cc1cn(CC(=O)Nc2ccc(F)c(Cl)c2)c2ccccc12	.	.	2	.	.	.
CS(=O)(=O)c1ccc2nc(NC(=O)c3ccc(Cl)cc3)sc2c1	-2	1	-8	0	6	3
COc1cc(CNCc2ccncc2)cc(Br)c1OCc1ccccc1F	4	-5	0	-1	-31*	10
Cc1cc(-c2ccc(C)c(S(=O)(=O)NCc3ccc(Br)cc3)c2)on1	5	-3	0	0	-7	3
COc1ccc(-c2csc(NC(=O)C3CCCCN3S(=O)(=O)c3ccccc3)n2)cc1 (stereo not drawn)	1	-4	-5	0	-37*	2
COc1cccc(NC(=S)N2CCCN(Cc3ccc(F)cc3)C2)c1	1	-12	-3	0	-41*	12
Cc1cccc(N(C)C(=O)Cn2nc(-c3ccc(F)cc3)ccc2=O)c1	.	.	-10	.	.	.
CCOc1ccc(Nc2sc(C(=O)c3ccc4c(c3)OCO4)c(N)c2S(=O)(=O)c2ccc(C)cc2)cc1	3	-1	-8	2	-17	37*
CC(C(=O)NC(=O)NC12CC3CC(CC(C3)C1)C2)n1cnc2c1c(=O)n(C)c(=O)n2C (stereo not drawn)	.	.	-31*	.	.	.
COc1ccc(N2CC(C(=O)N/N=C/c3cc([N+](=O)[O-])ccc3O)CC2=O)cc1 (stereo not drawn)	39*	1	12	0	-2	-1
Cc1ccc2c(c1)c1c3n2CCN(C(=O)CCl)C3CCC1 (stereo not drawn)	1	-5	3	0	-45*	4
O=C(Nc1ccnn1C1CCN(Cc2ccccc2)CC1)C1CCCC1	-6	-5	-2	-1	-4	3
Cc1cc(-c2ccc(C)c(S(=O)(=O)NCCc3ccc(S(N)(=O)=O)cc3)c2)on1	-1	-1	-7	0	-63*!	4
COc1ccc(N(C)S(=O)(=O)c2cccc(C(=O)Nc3cccc(C(=O)NC4CC4)c3)c2)cc1	0	-14	6	0	-53*	6
CN(C)c1ccc(/C=C(\C#N)c2nc3ccccc3c(=O)[nH]2)cc1	-1	6	-5	38*	-27	97*
CCC(=O)N1CCc2cc(CNC(=O)c3ccc(C#N)cc3)ccc21	-1	-3	-6	0	33	0
Cc1ccc(-c2csc(-c3cc4ccccc4oc3=O)n2)cc1	.	.	7	.	.	.
CCc1ccc(NC(=O)CSc2nc3c(sc4ccccc43)c(=O)n2CCCOC(C)C)cc1	5	-3	1	0	-35*	4

Source: PubChem (National Center for Advancing Translational Sciences (NCATS))
